Experimental data: the supplement of paper PMC11150407
Among all 3,000 compounds or so, about 45 (2%) showed an effect of 50% or more. Only a selection was taken, and strong results are over-represented in it overall.

system: MOLM1 and UCSD/AML1 (averaged); test: cell viability relative to DMSO control (POC); higher = less growth inhibition; conditions: 1 µM; 72 h
Method: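 Primary viability screen in the 3q26 EVI1-high AML cell lines MOLM1 and UCSD/AML1, compounds at 1 uM for 72 h. ATP CellTiter-Glo read-out given as percent viable over DMSO control (POC), averaged over duplicates. This mapping covers the TimTec NDL-3000 natural derivative library, whose compounds are identified by TimTec catalogue codes (ST...).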

Point of comparison: `OCC1N2CCC(CC2)C1(O)O` (stereo not given), cell viability 32.3%. Against it:
- CCOC(=O)C1=C(N)Oc2c(c(=O)oc3ccccc23)C1c1ccc(Cl)cc1Cl (stereo not given) — higher, 104%
- CC(=O)OC1CCC2(C)C3CCC4(C)C(CC[C@]4(OC(C)=O)C(C)OC(C)=O)C3CC[C@H]2C1 (stereo not given in full) — higher, 109%
- CN1C(=O)C(=Cc2ccc3c(c2)OCO3)C(=O)N(C)C1=O — higher, 111%
- O.O.OCC1CCCN2CCCCC12.[Cl][Cu][Cl] (stereo not given) — higher, 110%
- Cc1ccc(C(c2c(O)c3ccccc3oc2=O)c2c(O)c3ccccc3oc2=O)cc1 — higher, 102%
- CCOC(=O)C1=C(N)Oc2c(c(=O)oc3ccccc23)C1c1ccc(Br)cc1 (stereo not given) — higher, 93%
- CCOC(=O)C1=C(N)Oc2c(c(=O)oc3ccccc23)C1c1ccc(Cl)c(Cl)c1 (stereo not given) — higher, 37.7%
- CCOC(=O)C1=C(N)Oc2c(c(=O)oc3ccccc23)C1c1cccc(Br)c1 (stereo not given) — higher, 103%
- COCCOC(=O)c1c(C)n(Cc2ccccc2Cl)c2ccc(O)cc12 — higher, 106%
